High-throughput results from PubChem.
HCV inh – qHTS Assay for Inhibitors of Hepatitis C Virus (HCV); AID 651820, 2012; 340,000 tested, 3.4% active; Huh7.5.1 HCVcc-Cre infection, luciferase reporter, 44 h; Potency, µM (top dose mostly 41.8 µM), most hits filed as inhibitors; active = well fitted inhibition curve with a large enough effect; inconclusive = small, poorly fitted or top-dose-only effect, or another doubt; inactive = no such curve, though single readings can be large or run the other way
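1,000 cells/well; 4 h culture; + compound; + HCVcc-Cre (~0.5 moi); 44 h; luciferase substrate, RT 15 min; read 15 sec.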
Marburg entry inh – qHTS for inhibitors of binding or entry into cells for Marburg Virus. AID 540276, 2011. Marburg virus pseudotyped entry inhibition, cell reporter. 300,000 tested, 1.8% active. Potency, µM (series often up to 37.8 µM), actives largely listed as inhibitors; calls by dose curve; tested in HEK293 cells
FMDV inh – High Throughput Screening for Foot and Mouth Disease Virus Antivirals. FMDV antiviral cell-based qHTS. Potency, µM (doses to about 57.9 µM), usual class: inhibitors. 410,000 tested, 1.2% active. AID 1159524, 2015; calls by dose curve; tested in HEK293T cells; note: read-out not given here; nearly all actives have a fitted effect of over 45% in size
HCMV inh – qHTS Assay for inhibitors of the human cytomegalovirus (HCMV). HFF cells, HCMV-luciferase reporter, 72 h; hits give low values. activity change, negative = inhibition, % at 57.5 µM. 410,000 tested, 4.5% active. AID 1259415, 2018; in the data active = activity change below about -60%; inconclusive = no clear call, values can overlap the other calls; inactive = above about -39%
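Inhibition of viral replication was scored as loss of reporter luminescence in HFFs infected with HCMV-luciferase (MOI 1 PFU/cell) for 72 h; compounds tested at 2 doses, normalized to buffer and Salinomycin controls.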
Lassa entry inh – qHTS for Inhibitors of binding or entry into cells for Lassa Virus; Lassa virus pseudotype entry inhibition, cell reporter; Potency, µM (highest dose often 37.9 µM), usual class: inhibitors; 300,000 tested, 1.2% active; AID 540256, 2011; calls by dose curve; tested in HEK293 cells; note: nearly all actives have a fitted effect of over 50% in size
Of the large screens only hits and unclear results are named; the others gave an inactive call. An excerpt weighted towards active compounds, which were near 7.9% of everything screened.

Cc1ccc(Cl)c(OCC(=O)NCC(c2cccs2)N2CCOCC2)c1 (configuration not stated)	HCV inh 13µM, Marburg entry inh inconclusive, FMDV inh inconclusive, HCMV inh -68, Lassa entry inh inconclusive
C=CCN1CC(O)=C(c2ccccc2)C1=N	HCMV inh -69 (no result: FMDV inh)
CCOc1ccc(N(CC(=O)Nc2cccc(Br)c2)S(C)(=O)=O)cc1	HCV inh inconclusive (no result: Marburg entry inh, Lassa entry inh)
CCOc1ccc2nc(N3CCC(C(=O)N4CCN(c5ncccn5)CC4)CC3)sc2c1	FMDV inh inconclusive (no result: Marburg entry inh, Lassa entry inh)
CCn1nc(C(=O)NNC(=O)c2ccccc2OCc2c(C)noc2C)c2ccccc2c1=O	HCV inh inconclusive, HCMV inh -83 (no result: Marburg entry inh, Lassa entry inh)
COc1ccccc1CNC(=O)CSc1ccc(Br)cc1	Marburg entry inh inconclusive, HCMV inh inconclusive
CC(=O)N(CCC(Cc1ccccc1)c1ccco1)Cc1ccco1 (configuration not stated)	HCV inh 11µM, FMDV inh inconclusive (no result: Marburg entry inh, Lassa entry inh)
CC(=O)N1c2ccc(S(=O)(=O)N3CCC(C(=O)Nc4cccc(C(F)(F)F)c4)CC3)cc2CC1C (configuration not stated)	HCV inh 2.5µM, FMDV inh inconclusive, HCMV inh -89 (no result: Marburg entry inh, Lassa entry inh)
CCCCCCCCOC(=O)c1c(CSC(=N)N)n(C)c2cc(Br)c(OC(C)=O)cc12	HCV inh 11µM, FMDV inh inconclusive, HCMV inh -92 (no result: Marburg entry inh, Lassa entry inh)
CNC(=S)N/N=C/c1cn(Cc2ccc(F)cc2)c2ccccc12	HCV inh 31.6µM, Marburg entry inh inconclusive, FMDV inh inconclusive, Lassa entry inh inconclusive
COC(=O)N[C@@H](C=Cc1ccccc1)C[N+](=O)[O-]	none (no result: HCV inh, FMDV inh, HCMV inh, Lassa entry inh)
CCc1ccc(N(CC(=O)N2CCCC2)S(C)(=O)=O)cc1	HCMV inh inconclusive (no result: HCV inh, Marburg entry inh, Lassa entry inh)
O=C(c1n[nH]c2c1CCCC2)N1CCOc2ccc(C(O)C(c3ccccc3)c3ccccc3)cc2C1 (configuration not stated)	none (no result: HCV inh, Marburg entry inh, HCMV inh, Lassa entry inh)
CC(CCc1ccccc1)NCCC#N (configuration not stated)	Marburg entry inh inconclusive
Cc1cc(NC(=O)CSc2nc3cc(Cl)ccc3o2)no1	none
CCCN(Cc1nnc(-c2cccs2)o1)C(=O)CN1C(=O)NC2(CCC(C)CC2)C1=O (configuration not stated)	none (no result: Marburg entry inh, Lassa entry inh)
CCc1cnc2c(c1SCC(=O)Nc1cc(Cl)ccc1OC)c(=O)n(C)c(=O)n2C	none (no result: HCV inh, Marburg entry inh)
Cc1ccc(Cl)c(NC(=O)Nc2csc3c2CCCC3)c1	none (no result: HCV inh, Lassa entry inh)
CCN(CC)c1ccc(-n2c(C)c(C(C)=O)c(C(C)=O)c2C)cc1	Marburg entry inh inconclusive, FMDV inh inconclusive, HCMV inh -63, Lassa entry inh inconclusive
COc1ccccc1C(=O)Nc1c(C(=O)Nc2cc(Cl)ccc2C)sc2nc(C)cc(C)c12	Marburg entry inh inconclusive, HCMV inh -101.9 (no result: HCV inh)
CC1CN(CCC(=O)NC(c2cccnc2)C(F)(F)F)Cc2cc(Cl)ccc2O1 (configuration not stated)	none (no result: HCV inh, Marburg entry inh, HCMV inh, Lassa entry inh)
COc1ccc(CNC(=O)CN(Cc2ccc(Cl)cc2)S(=O)(=O)c2ccccc2)cc1	Marburg entry inh inconclusive, FMDV inh 28µM, Lassa entry inh inconclusive
Cc1nc2ccccc2n1-c1nc(-c2ccco2)cc(C(F)(F)F)n1	HCV inh 3.16µM, Marburg entry inh inconclusive, HCMV inh -104.0, Lassa entry inh inconclusive
CC(C)CCC(CCN1CCOCC1)c1ccc2c(c1)OCO2 (configuration not stated)	HCV inh inconclusive, Marburg entry inh 12µM
Cc1cc(C)cc(NC(=O)CSCc2cc(=O)c3ccc(C)c(C)c3[nH]2)c1	none (no result: HCV inh, Marburg entry inh)
COC(=O)c1ccc2c(=O)n(Cc3ccco3)c(SCC(=O)Nc3ccccc3Cl)nc2c1	HCV inh inconclusive
COc1ccc(/C=C/C(=O)c2ccc3c(c2)OCCO3)cc1[N+](=O)[O-]	HCV inh 31.6µM, Marburg entry inh inconclusive, FMDV inh inconclusive
CCOc1ccccc1C(=O)N[C@H](C(=O)OCc1csc(CC(=O)Nc2ccc(C)cc2)n1)C(C)C	HCV inh 11µM, Marburg entry inh inconclusive, FMDV inh inconclusive, Lassa entry inh inconclusive
OC1CCCCC1/C=N/n1c2c(c3c1CCCC3)CCCC2 (configuration not stated)	none (no result: HCV inh, FMDV inh, HCMV inh, Lassa entry inh)
COc1ccc(C(=O)C2CCCN(Cc3cccn3-c3nccs3)C2)cc1F (configuration not stated)	Marburg entry inh inconclusive, HCMV inh -64.5, Lassa entry inh inconclusive
CCOc1ccc(C(O)(CCC(C)C)C(CN2CCOCC2)c2ccccc2)cc1 (configuration not stated)	HCV inh inconclusive, Marburg entry inh inconclusive, FMDV inh inconclusive, HCMV inh inconclusive
CC(C)Cc1nnc(NC(=O)CCC(=O)N2CCN(Cc3ccc(F)cc3)CC2)s1	HCV inh 22µM (no result: Marburg entry inh, Lassa entry inh)
COc1ccc2cc3cc(C(=O)NCCC(C)C)oc3nc2c1	HCV inh inconclusive, Lassa entry inh 3.55µM
Cc1cc(C(=O)COc2ccc(C#N)cc2)c(C)n1CC1CCCO1 (configuration not stated)	HCV inh inconclusive
Cc1cccc(NC(=S)NCCc2c[nH]c3ccccc23)c1	Marburg entry inh inconclusive, HCMV inh -80.2, Lassa entry inh inconclusive
Cc1ccc(-n2nc3cc(C)c(N)cc3n2)cc1	Marburg entry inh inconclusive, Lassa entry inh 13µM
N#Cc1cc2c(nc1SCC(=O)Nc1ccc(Cl)cc1)C1CCN2CC1	HCV inh 2.8µM, HCMV inh -91
N#Cc1ccc(-c2cccs2)nc1SCC(=O)Nc1cccc(C(F)(F)F)c1	Marburg entry inh inconclusive (no result: HCV inh)
CCCCNc1ccc(S(=O)(=O)c2cccc([N+](=O)[O-])c2)cc1[N+](=O)[O-]	none
Cc1ccc(NC(=O)Nc2nnc(-c3ccncc3)s2)cc1C	HCV inh inconclusive, FMDV inh inconclusive, HCMV inh -91.7 (no result: Marburg entry inh, Lassa entry inh)
CC(C)(C(=O)N1CCC1(C)C(=O)NS(=O)(=O)c1ccc(C#N)cc1)c1ccccc1 (configuration not stated)	none (no result: HCV inh, Marburg entry inh, Lassa entry inh)
CCN(CC)S(=O)(=O)c1ccc2oc(SCC(=O)Nc3cc(C)on3)nc2c1	HCV inh 6.3µM, Marburg entry inh inconclusive, HCMV inh inconclusive, Lassa entry inh inconclusive
CC(C)(C)OC(=O)N/N=C/c1cc(N=Nc2ccccc2)ccc1O	HCV inh 31.6µM, Marburg entry inh inconclusive, FMDV inh inconclusive, Lassa entry inh inconclusive
CCC(=O)Nc1nc2ccccc2n1Cc1ccccc1Cl	HCV inh inconclusive, HCMV inh inconclusive (no result: Marburg entry inh, Lassa entry inh)
CC(C)c1ccc(NC(=O)CN2C(=O)C3(SCC(=O)N3c3ccc(F)cc3)c3ccccc32)cc1 (configuration not stated)	none (no result: HCV inh, Marburg entry inh)
CC(C)(C)c1cc(NCCCn2ccnc2)n2ncc(-c3ccc(Cl)cc3)c2n1	HCV inh 25.1µM, Marburg entry inh inconclusive, Lassa entry inh inconclusive
